Pf Dd2 inh: qHTS Primary assay for Inhibitors of Plasmodium falciparum Dd2 growth in vitro; P. falciparum Dd2 growth, SYBR Green, 72 h; 120,000 compounds, 4.3% hits; Potency, µM (doses to about 28.9 µM), without a hit: at the top dose activity, negative = inhibition, usual class: inhibitors; active = well fitted inhibition curve with a large enough effect;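 note: plate controls were DMSO vehicle for no effect and reference drug for full effect; nearly all actives have a fitted effect of over 65% in size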
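Infected erythrocytes (Dd2, 0.3% parasitemia, 2.5% hematocrit final) are added to compound in RPMI-1640/Albumax II medium, grown 72 h at 37C in low oxygen, then lysed with saponin/Triton-X containing SYBR Green and read by fluorescence.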
Numbers without * were called inactive; i = inactive; [ ] = dose if it differs, or a comment. The full list was thinned out, with hits kept by preference. Potency is the fitted concentration of half-maximal effect.

SMILES	Pf Dd2 inh
O=C(c1ccccc1)N1CCN(CCc2ccccn2)CC1	26%
Cc1ccc(NC(=O)C2CC(=O)N(c3n[nH]c4cccc(F)c34)C2)cc1C (stereo not given)	-3%
Cc1ccc(N(C)S(=O)(=O)c2ccc3[nH]c4c(c3c2)CCCC4)cc1	-17%
O=C1CC(c2ccccc2)N(C(=O)CNC(=O)c2ccc3cc[nH]c3c2)CCCCCN1 (stereo not given)	10µM*
CCOC(=O)c1c(C)oc2nc(C)nc(NCC3CCN(Cc4ccc(C)cc4)CC3)c12	7.1µM*
COc1ccc(Cl)cc1NC(=O)CCC1CCCN(S(=O)(=O)C2CC2)C1 (stereo not given)	-27%
COCC(=O)N[C@@H]1CN(C(=O)c2cc3ccccc3[nH]2)CC[C@@H]1CO	i
CC(=O)c1ccc(NC(=O)c2nc3ccccc3nc2N2CCCCC2)cc1	i
O=C(Nc1ccc(Cl)cc1)c1ccc(-n2cnnc2)cc1	-6%
Cc1ccc(NC(=O)N2CCN(c3nnnn3-c3ccccc3)CC2)cc1F	-29%
O=C(NC1CC(=O)N(c2ccc(Cl)cc2)C1)c1ccc(S(=O)(=O)N2CCOCC2)cc1 (stereo not given)	i
Cn1cnc2cc(NC(=O)C[C@H]3NC(=O)c4ccccc4NC3=O)ccc21	-22%
COc1ccccc1CN1Cc2cc(NC(=O)Cc3cccs3)ccc2OC(C)C1=O (stereo not given)	i
COc1ccc(C(=O)N2C(C(=O)N3CCCC3)COC23CCN(C(=O)c2cccc(C)c2)CC3)cc1 (stereo not given)	0%
C[C@]1(O)CCN(C(=O)CC(c2ccccc2)c2ccccc2)C[C@@H]1O	-33%
Cc1ccccc1Oc1ncccc1CNCc1cc2c(cc1Cl)OCO2	i
COc1ccc(-n2nc(C3CCN(Cc4cccc5ccccc45)CC3)[nH]c2=O)cc1	i
CC(C)CC(=O)N1CCC(CC(=O)NCc2ccccc2)C1 (stereo not given)	48%
CCc1c(C)c2ccc3c(c2oc1=O)CN(Cc1ccccc1)CO3	1µM*
CCOC(=O)C1CCCN(S(=O)(=O)c2cc3c4c(c2)CC(=O)N4CCC3)C1 (stereo not given)	-9%
COc1ccccc1CNC(=O)CN1CCC(O)(c2ccc(F)cc2)CC1	-23%
CN1C(=O)CCC2(CNC(=O)c3nccn3C)CCC=C12 (stereo not given)	-3%
COc1ccc(NC(=O)N2C[C@@H](Oc3cccnc3)C[C@@H]2C(=O)N2CCOCC2)cc1	-7%
CC(C)(C)NC(=O)CCSc1nc(-c2ccc3c(c2)OCO3)cc(C(F)(F)F)n1	i
O=C(c1ccoc1)N1CCC2(CCCCO2)CC1	15%
SMILES	Pf Dd2 inh
CCCc1nc(C(=O)N2CCN(c3ccccc3Cl)CC2)cs1	-11%
Cc1ccc2nc3n(c2c1)[C@@H](CNS(=O)(=O)c1ccc(C#N)cc1)COC3	-6%[44.1 µM]
COc1cccc(-c2nnnn2[C@H]2CO[C@H]3[C@@H]2OC[C@@H]3NC(=O)CC2(CC(=O)O)CCCC2)c1	39%
COc1ccccc1Cn1cc(C(=O)c2ccc(F)cc2)c(=O)c2cc3c(cc21)OCO3	5%
Cc1ccc(NC(=O)c2nc(S(C)(=O)=O)ncc2N(Cc2ccco2)Cc2cccs2)c(C)c1	-8%
O=C1CC(c2ccccc2)N(Cc2ccncc2)CCCN(C(=O)CN2C(=O)CCC2=O)CCN1 (stereo not given)	-19%
CC1=C[C@@H](CNS(=O)(=O)c2ccccc2)[C@H](C(C)C)C[C@H]1Cc1nc2ccncc2[nH]1	-19%[44.1 µM]
CCOc1ccc(C2c3[nH]c4ccccc4c3CCN2C(=O)CSCc2ccc(F)cc2)cc1 (stereo not given)	11µM*
O=C(c1cccc(-n2cccn2)c1)N1CCOCC(O)(CN2CCCC2)C1 (stereo not given)	-23%
CN(Cc1ccc2c(c1)OCO2)Cc1cc2n(n1)CCNC2	0%
O=C1CO[C@H]2CN(Cc3c[nH]c4ccccc34)C[C@H]2N1Cc1ccc(F)cc1	5µM*
CCN(CC)c1cc(CCC(=O)NCCN(C)C2CCCCC2)ccn1	1.6µM*
CCCC(=O)NCC(c1ccc2c(c1)OCO2)N1CCN(c2ccc(F)cc2)CC1 (stereo not given)	-18%
COc1ccc(C)cc1NC(=O)Cn1cccc1-c1nc(-c2ccc3c(c2)OCO3)no1	i
Oc1ccc(-c2nc(C3CC3)nc3c2CCN(Cc2ccc(F)cc2)CC3)cc1	4µM*
Cc1noc(C)c1CN1CCC2(CC1)CC(c1ccccc1)C(=O)N2C (stereo not given)	-6%
CC(C)N1C[C@H](C(=O)NCCc2ccccc2)[C@H](C(=O)O)C1	-26%
C#CCNC(=O)c1nc(-c2cc(Cl)cc(Cl)c2)c2ccccn12	-16%[44.1 µM]
Cc1cccc(-c2noc([C@@H]3Cc4nc[nH]c4CN3C(=O)c3ccc(F)cc3)n2)c1	i
O=C(NC1CCCc2c1[nH]c1c(Cl)cccc21)c1ccc2c(c1)OCO2 (stereo not given)	i
OC1(CN2CCN(c3cnccn3)CC2)CNCCOC1 (stereo not given)	-7%
O=C(c1cn[nH]c1)N1CC2(CN(Cc3cccc(OC(F)(F)F)c3)CC2COc2ccccc2)C1 (stereo not given)	i
O=C(NC1CC1)c1ccc2nnc(-c3ccc(Cl)cc3)n2c1	7%
CC(C)CN1CCC(O)(c2csc(CN(C)Cc3cccnc3)n2)CC1	i
Cc1cccc(N2CCN(C(=O)c3cn(CC(C)C)c(=O)c4c3c3ccccc3n4C)CC2)c1C	11µM*
SMILES	Pf Dd2 inh
CN1C(=O)COC[C@@H]1[C@H](O)c1ccc(NC(=O)c2ccc(F)c(Cl)c2)cc1	i
CC(C)c1cccc(-c2cc(NCc3ccccn3)nc3[nH]ccc23)n1	8.9µM*
COCc1c(C(=O)N2CCCC3(CCC(=O)N(C4CC4)C3)C2)noc1C (stereo not given)	-13%
CC1=C(C(=O)Nc2ccccc2)C(c2ccccc2Cl)n2ncc(C(=O)Nc3cccc(C)c3)c2N1 (stereo not given)	3.2µM*
CCOC(=O)c1c(C)oc2nc(C)nc(NCC3CCN(Cc4cccc(C)c4)CC3)c12	i[5.79 µM]
O=C(c1ccco1)N1CCN(c2ncncc2-c2nc(-c3ccccc3)no2)CC1	4µM*
CC(=O)N1CCC(C(=O)NCc2cc3n(n2)CCN(C2CCCCC2)C3)CC1	2%
CCC(=O)N1CCC[C@H](n2c(=O)n(C)c3cccnc32)C1	-15%
CCCN(CCC)C(=O)[C@@]12CCCC[C@H]1N(CCC(C)C)C(=O)CC2	10µM*
COc1ccc(C2(C(=O)N3CCCC(c4nn(C)c(=O)n4C(C)C)C3)CC2)cc1 (stereo not given)	8%
CCC(C)NC(=O)C(NC(=O)c1ccc(C)cc1)C1CCN(C(=O)C(C)C)CC1 (stereo not given)	-12%
COc1ccc(CN2C(=O)CO[C@H]3CN(CC4CC4)C[C@H]32)cc1	i
O=C(Cn1cc(C(=O)c2ccco2)c2ccccc21)Nc1ccccc1Cl	-27%
CC(C)(C)C(=O)N1CCC(c2nn(-c3ccc(Cl)cc3)c(=O)[nH]2)CC1	8.9µM*
COCC1(c2nc(C3CCOCC3)nn2-c2ccccc2)CCC1	-8%

Screening data deposited in PubChem BioAssay by National Center for Advancing Translational Sciences (NCATS).
